About 27,000 (9.3%) of roughly 290,000 compounds were called active. This excerpt belongs to a sample that is enriched for actives. A number with no mark means an inactive call. Cut-off read from the data, not from the text of the source: active = inhibition mostly above about 28% (no sharp cut-off); inactive = mostly below about 43%.
assay: A qHTS for Small Molecule Inhibitors of Shiga Toxin; conditions: Vero cells, Shiga toxin protein synthesis inhibition reporter; at 38.7 µM, active compounds read high; note: 0% is about no effect

SMILES	inhibition
Cc1ccc(C(=O)NCCc2nnc(SCC(=O)Nc3cccc(C(=O)O)c3)n2C)cc1	-4.17%
Cc1ccc(C(=O)Cc2nnc(C)s2)cc1	58.4% (active)
CCN(CC)S(=O)(=O)c1ccc(N2CC(C(=O)NCc3cccnc3)CC2=O)cc1 (centres undefined)	-5.91%
CCOC(=O)c1c(S(=O)(=O)Nc2cccc(Cl)c2)c(C)n(C)c1C	-10.6%
O=C(OCC(=O)c1c[nH]c2ccccc12)c1cccc(O)c1	69.8% (active)
Cc1ccc(-c2ccc(/C=N/NC(=O)CN3CCOCC3)o2)cc1[N+](=O)[O-]	-4.74%
COc1ccc(OC)c(C(=O)c2ccc(C(=O)O)cc2)c1	29.1%
CCS(=O)(=O)n1nc(-c2ccc(OC)cc2)nc1SC	63.1%
COc1ccccc1N1CCC(N2CCN(CC(C)(C)C)C(CCO)C2)CC1 (centres undefined)	-5.66%
CC(CCn1cccn1)NC(=O)CCc1nnc(CCc2ccccc2)o1 (centres undefined)	-10.4%
COc1ccc(N(CC(=O)Nc2ccc(F)c(F)c2)S(=O)(=O)c2c(C)[nH]c(=O)[nH]c2=O)cc1	-5.76%
CC(=NCc1ccco1)c1c(C(F)(F)F)[nH]n(-c2nc3ccccc3s2)c1=O	122% (active)
Cc1nnc(OCC(=O)NCCC2=CCCCC2)c2ccccc12	-1.67%
S=C(NNC(=S)NC1CC2C=CC1C2)NC1CC2C=CC1C2 (centres undefined)	18.6%
Cc1c(CN2CCCC(C(=O)c3cccc(Cl)c3)C2)c(=O)n(-c2ccccc2)n1C (centres undefined)	-7.01%
CCOc1ccccc1/C=N/Nc1nc2ccccc2o1	49% (active)
S=C(NCCc1ccccc1)Nc1ccccc1	57.4% (active)
CC(C)=C(NC(=O)c1ccccc1)C(=O)N/N=C(\C)c1ccccc1O	-2.93%
CC1=Nn2c(nnc2-c2ccccc2)SC1	-3.08%
O=C(C1CCCO1)N1CCN(C(=S)Nc2cccc(Cl)c2)CC1 (centres undefined)	-2.49%

SMILES	inhibition
COc1ccccc1NC(=O)CN(c1ccccc1OC)S(=O)(=O)c1ccccc1	-1.35%
Cc1ccc(CN2CCCOCCS2(=O)=O)cc1	-6.69%
CC(C)c1ccc(NC(=O)NC2CCCCC2)cc1	107% (active)
CCn1cc(/C=C(\NC(=O)c2cc(OC)c(OC)c(OC)c2)C(=O)N2CCN(C)CC2)c2ccccc21	-5.81%
Cc1ccc(S(=O)(=O)N2CCN(C(=O)N3CCOCC3)CC2)c(C)c1	-2.32%
Cc1csc(NC(=O)NC2(C(F)(F)F)Oc3ccccc3O2)n1	24.4%
O=C(Cc1ccc(Cl)c(Cl)c1)Nc1ccc(SC(F)F)cc1	43% (active)
Cc1n[nH]c(C)c1S(=O)(=O)N1CCCC(C(=O)Nc2ccc(Br)cc2)C1 (centres undefined)	3.93%
O=C(NCCc1ccc(Cl)cc1)C1CCCN1C(=O)NCc1ccccc1 (centres undefined)	2.06%
Cc1ccc(C(CNC(=O)Nc2ccccc2)N2CCN(C)CC2)cc1 (centres undefined)	-3.91%
O=C(Nc1ccc2c(c1)OCO2)c1sc2cc(Cl)ccc2c1Cl	-13.4%
CCOc1ccc(CN2CCN(Cc3ccc4cc(F)ccc4n3)CC2CCO)cc1 (centres undefined)	-9.76%
COc1ccc(-c2nnc(NC(=O)CS(=O)(=O)c3ccc(Cl)cc3)o2)c(OC)c1	3.54%
O=C(Cn1c(-c2cncs2)nc2ccccc21)NC1CCCC1	-2.75%
CCCc1nc2ccccc2c(C(=O)OCC(=O)c2ccc3c(c2)NC(=O)CO3)c1CC	7.85%
O=C(NCc1cccnc1)C12CC3CC(CC(C3)C1)C2	11.5%
CCOC(=O)c1c(N)nn(C(=O)c2ccccc2)c1-c1ccccc1	-3.34%
O=C(N/N=C/c1ccc(O)cc1)/C(=C/c1ccc([N+](=O)[O-])cc1)NC(=O)c1ccccc1	3.28%
Cc1cccc(CNS(=O)(=O)c2ccc(-c3cnc(C4CC4)o3)cc2)c1	13.9%
O=c1c2ccccc2ncn1/N=C/c1ccccc1	89.3% (active)

SMILES	inhibition
O=C(CN1CCCC1)Nc1sc2c(c1C(=O)Nc1ccccc1)CCCC2	-10.4%
Cc1cc(Cl)ccc1NC(=S)N1CCC(C(N)=O)(N2CCCCC2)CC1	-10.1%
COc1ccc2c(c1)CCc1c(C(=O)N3CCCC3)noc1-2	55.2% (active)
Cc1ccc2cc(/C=N/Nc3ccc(C(=O)O)cc3)c(Cl)nc2c1	51.3% (active)
O=C(NCCc1nnc2ccc(SCC(=O)N3CCOCC3)nn12)c1ccccc1	-1.17%
O=C(Nc1ccn(Cc2ccccc2)n1)c1cccc(F)c1	63.4% (active)
COC(=O)/C(NC(C)=O)=C(\C)c1ccc(Cl)cc1	-4.26%
O/N=C(\C[n+]1ccccc1)c1ccc(Br)cc1	13.2%
Cc1c(C(=O)N2CCCc3ccccc32)oc2ccccc12	33.8%
CCC(=O)Nc1nnc(S(=O)(=O)N(CC(C)C)c2ccccc2)s1	1.25%
CC(C)CCN(C(=O)c1csnn1)C(C(=O)NC1CCCC1)c1ccccc1 (centres undefined)	-3.8%
O=C(NCCOc1ccccc1)c1ccccc1	42.2%
O=C(Nc1ccc(F)cc1)C1CCCN(S(=O)(=O)c2ccc(-n3cnnn3)cc2)C1 (centres undefined)	-10.1%
O=C(CCc1ccccc1)NNc1ccc(F)cc1	-4.35%
CC(=O)Nc1ccc(/C=N/NC(=O)c2cccs2)cc1	97.3% (active)
COCCSc1nnc(NC(=O)CCS(=O)(=O)Cc2ccccc2)s1	-28.2%
C=CCc1ccccc1OCC(O)CN1CCN(CCO)CC1 (centres undefined)	-5.91%
COc1ccc(C(=O)NC(C)CCc2ccccc2)c(OC)c1 (centres undefined)	22.2%
COc1ccc(-c2csc(NC(=O)c3ccc(N4C(=O)CCC4=O)cc3)n2)cc1OC	-16.4%

— PubChem BioAssay AID2315 (National Center for Advancing Translational Sciences (NCATS), 2010)
